Results on 19 compounds are retold here after PubChem BioAssay (NCI).

“And” between values parts separate entries of the source, which are not always exact repeats. Equal entries are not always repeated. Compounds without any hit were thinned out: in the full panel of roughly 79,000, 15% have a hit. Some structures have more than one record in an assay (separate samples or runs), and their calls can disagree. The source made the active and inactive calls. Cut-off read from the data, not from the text of the source: active = growth inhibition above about 70%; inactive = the rest.

A short description of test [1]: NCI Yeast Anticancer Drug Screen. Data for the rad50 strain (AID 155).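 Note: 0% = growth of vehicle-only cultures of the same strain.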 The following applies: S. cerevisiae rad50 strain growth inhibition; at 50.0 µM; stronger effect = higher value. Summed up:
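Growth of the mutant yeast was measured after compound exposure and referenced to vehicle-treated cultures.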

Test [2] can be described thus: NCI Yeast Anticancer Drug Screen. Data for the mec2-1 strain (AID 157). The following applies: S. cerevisiae mec2-1 strain, at 50.0 µM, stronger effect = higher value. The procedure, abridged:
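Strain: mec2-1 (DNA repair/cell cycle alteration). Compound exposure, then growth measured; inhibition expressed relative to vehicle.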

Test [3] is described as follows: NCI Yeast Anticancer Drug Screen. Data for the sgs1 mgt1 strain (AID 161).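 Note: 0% = growth of cultures given vehicle only.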 Particulars: S. cerevisiae sgs1 mgt1 strain, at 50.0 µM, stronger effect = higher value. The procedure, abridged: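 Mutant yeast exposed to compound; growth scored against vehicle-only wells.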
A short description of test [4]: NCI Yeast Anticancer Drug Screen. Data for the cln2 rad14 strain (AID 165).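 Note: 0% = growth equal to vehicle treated cultures.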 Particulars: S. cerevisiae cln2 rad14 strain, at 50.0 µM, stronger effect = higher value. The procedure, abridged:
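Compounds are applied to the cln2 rad14 yeast strain, and growth is then compared with that of vehicle-treated cultures to give inhibition.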

The nature of test [5]: NCI Yeast Anticancer Drug Screen. Data for the bub3 strain (AID 167). The following applies: S. cerevisiae bub3 mutant strain, at 50.0 µM, stronger effect = higher value. Summed up: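 Whole-cell yeast assay. The mutant strain was incubated with compounds, and growth inhibition was determined by comparison with vehicle-treated cells.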
Test [6] can be described thus: NCI Yeast Anticancer Drug Screen. Data for the mlh1 rad18 strain (AID 175). Particulars: S. cerevisiae mlh1 rad18 strain growth inhibition; at 50.0 µM; stronger effect = higher value. Summed up: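 Read-out is yeast growth inhibition, calculated against vehicle-only controls. The compound was applied to a strain engineered with DNA damage repair alterations.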

On to `[Cr+3].[NH-]CC[NH-].[NH-]CC[NH-].[NH-]CC[NH-].[O-][Cl+3]([O-])([O-])O`, for which the growth inhibition in test [1] is 19.2% (inactive); in test [2] it was 1.2% (inactive); in test [3], 1.05% (inactive); in test [4] it was -5.15% (inactive); in test [5], 1% (inactive); in test [6] it was -1.8% (inactive).

Consider `NC(=NCc1ccccc1)N[N+](=O)[O-]`, for which the growth inhibition in test [1] is -7.3% (inactive); in test [2], 3.65% (inactive); in test [3], -10.6% (inactive); in test [4] it was 17.7% (inactive); in test [5], 30.7% (inactive); in test [6], -3.15% (inactive).

Take `CC1CN(C2CCCCC2)CO1` (centres undefined): the growth inhibition in test [1] is -0.6% (inactive); in test [2], -30.8% (inactive); in test [3], 0.8% (inactive); in test [4], -10.8% (inactive); in test [5] it was -20.5% (inactive); in test [6] it was -32.2% (inactive).

On to `Cc1cc(-n2c(C)nc3ccccc3c2=O)on1`, for which the growth inhibition in test [1] was -35.1% (inactive); in test [2] it was -15.7% (inactive); in test [3] it was -4.15% (inactive); in test [4] it was -47.5% (inactive); in test [5] it was 8.9% (inactive); in test [6], 3.75% (inactive).

`NC(=O)c1c([N+](=O)[O-])ccc(N(CCCl)CCCl)c1[N+](=O)[O-]`: the growth inhibition is -5.1% (inactive) in test [1]; 1.25% (inactive) in test [2]; -12.9% (inactive) in test [3]; 4.75% (inactive) in test [4]; -5% (inactive) in test [5]; -6.05% (inactive) in test [6].

In the case of `CC(=O)SCCC(NC(=S)Nc1ccccc1)P(=O)(Oc1ccccc1)Oc1ccccc1` (centres undefined), the growth inhibition was -17.9% (inactive) in test [1]; 10.3% (inactive) in test [2]; 8.35% (inactive) in test [3]; -11.9% (inactive) in test [4]; -7.1% (inactive) in test [5]; -10.3% (inactive) in test [6].

Consider `N#CCCCCCl`, for which the growth inhibition is 19.4% (inactive) in test [1]; 10.9% (inactive) in test [2]; 16.3% (inactive) in test [3]; 25.2% (inactive) in test [4]; 13.6% (inactive) in test [5]; 28.9% (inactive) in test [6].

For `COc1ccc(C[As+](c2ccccc2)(c2ccccc2)c2ccccc2)cc1`, the growth inhibition was 97.8% (active) in test [1]; 98.3% (active) in test [2]; 97.4% (active) in test [3]; 97% (active) in test [4]; 93% (active) in test [5]; 97.2% (active) in test [6].

With `CN1C(=O)CC(=O)N(C)P1(=O)Oc1ccccc1`, the growth inhibition in test [1] is -6% (inactive); in test [2] it was 3.25% (inactive); in test [3], 14% (inactive); in test [4], -1.6% (inactive); in test [5] it was -1.7% (inactive); in test [6], 4.15% (inactive).

For the compound `CCOC(=O)C(Br)C(C)Br` (centres undefined), the growth inhibition in test [1] was -13.4% (inactive); in test [2], -39.5% (inactive); in test [3] it was -23.1% (inactive); in test [4] it was 7.1% (inactive); in test [5], -9.65% (inactive); in test [6], -22.5% (inactive).

`CCCCCCCCCCCCCCCCOc1ccc(S(=O)(=O)F)cc1C(=O)Nc1ccc(S(=O)(=O)Nc2cccc3ccccc23)cc1`: the growth inhibition in test [1] is 3.3% (inactive); in test [2] it was 1.9% (inactive); in test [3], -2.75% (inactive); in test [4], -3.05% (inactive); in test [5] it was -0.3% (inactive); in test [6], 5.35% (inactive).

As to `CC1=CC2C(C=C1)S(=O)(=O)N1CC21c1ccccc1` (centres undefined), the growth inhibition in test [1] is 20.9% (inactive); in test [2] it was -31.4% (inactive); in test [3], -11% (inactive); in test [4], -8.3% (inactive); in test [5], -20.6% (inactive); in test [6], -3.9% (inactive).

For `Cc1cc2c(C(C)C)c(O)c(O)c(C=O)c2c(O)c1-c1c(C)cc2c(C(C)C)c(O)c(O)c(C=O)c2c1O`, the growth inhibition is 47.7% (inactive) and 59.2% (inactive) in test [1]; 52.6% (inactive) and 71.2% (active) in test [2]; 41.1% (inactive) and 46.5% (inactive) in test [3]; 47.6% (inactive) and 67.5% (inactive) in test [4]; 49.1% (inactive) and 43.6% (inactive) in test [5]; 60.2% (inactive) and -27% (inactive) in test [6].

As to `CN(C)c1ccccc1CN1CCCN(Cc2ccccc2N(C)C)C1c1ccc(N(CCCl)CCCl)cc1`, the growth inhibition in test [1] was 92.4% (active); in test [2] it was 40.4% (inactive); in test [3] it was 93.5% (active); in test [4] it was 57.4% (inactive); in test [5], 15.1% (inactive); in test [6] it was 90.8% (active).

For the compound `CCN(CC)C(=S)SCc1ccccc1OC(=O)NC`, the growth inhibition in test [1] is -4.35% (inactive); in test [2], -8.6% (inactive); in test [3], 7.2% (inactive); in test [4] it was -43.5% (inactive); in test [5], 33.1% (inactive); in test [6] it was -5.95% (inactive).

`C[CH2][Sn]([CH2]C)([CH2]C(=O)OC)[CH2]C(=O)OC`: the growth inhibition is 3.15% (inactive) in test [1]; 14.7% (inactive) in test [2]; 15.5% (inactive) in test [3]; 11.7% (inactive) in test [4]; 14.4% (inactive) in test [5]; -9.9% (inactive) in test [6].

Take `[C-]#[O+].[C-]#[O+].[C-]#[O+].[C-]#[O+].[Cr].c1ccc([PH+](CC[PH+](c2ccccc2)c2ccccc2)CC[PH+](c2ccccc2)c2ccccc2)cc1`: the growth inhibition was 14.9% (inactive) in test [1]; 3.75% (inactive) in test [2]; -3.35% (inactive) in test [3]; 32.2% (inactive) in test [4]; 19.4% (inactive) in test [5]; 6.2% (inactive) in test [6].

For `CC(Br)C(=O)NC(C)C(=O)O` (centres undefined), the growth inhibition in test [1] was -19.6% (inactive) and -15.2% (inactive); in test [2] it was -16.6% (inactive) and -19.9% (inactive); in test [3] it was -12.4% (inactive); in test [4] it was 5.75% (inactive); in test [5] it was -17.6% (inactive); in test [6], -28.6% (inactive) and -21.2% (inactive).

Consider `CC1(C)C2=CC[C@H]3[C@@H]4CC[C@H](O)[C@@]4(C)CC[C@@H]3[C@@]2(C)CC[C@@H]1O`, for which the growth inhibition in test [1] was -2.6% (inactive); in test [2], -16.4% (inactive); in test [3], -4.75% (inactive); in test [4] it was -19.4% (inactive); in test [5] it was 5.35% (inactive); in test [6], -3.15% (inactive).
